Screens: PubChem BioAssay, several laboratories
Sampled rows, rich in hits. Any-hit rate of the full collection: about 1.8%.
Mac1 fbg enh – enhancers of CD11b/CD18 adhesion to fibrinogen, primary screen, K562 cells, luminescence. AID 1499, 2009. ATPlite luminescence. 0.07% of 93,000 active. activation, % at 10 µM. Integrin beta-2 (Homo sapiens) + Integrin alpha-M (Homo sapiens), P05107+P11215;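 active = 10 µM primary screen giving 50% or more activity, confirmed by 40% or more on retest at that dose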
PTK2B oligo ant – antagonists of Pyk2 self-association, primary screen, Q293 cells, FERM NanoBiT luminescence, HTS | active compounds read low | AID 1347419, 2020 | 0.83% of 99,000 active | z-score (the deposit names both 25 µM and 10 µM);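 active = Z-score of -3 or lower, scaled per plate to the spread of control and sample wells; inactive = z-score above -3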;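 note: negative z-score means lost luminescence so less FERM oligomerization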
FAK inh – FAK kinase inhibitors, primary screen, biochemical | Focal adhesion kinase 1 (Homo sapiens), Q05397 | biochemical FAK kinase activity assay | inhibition, %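 (tested at 7 µM)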 | 0.84% of 97,000 active | AID 727, 2007; in the data active = inhibition above about 19%;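 note: 0% = DMSO and 100% = reference compound high control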
Target sequence (Q05397 whole entry, looked up): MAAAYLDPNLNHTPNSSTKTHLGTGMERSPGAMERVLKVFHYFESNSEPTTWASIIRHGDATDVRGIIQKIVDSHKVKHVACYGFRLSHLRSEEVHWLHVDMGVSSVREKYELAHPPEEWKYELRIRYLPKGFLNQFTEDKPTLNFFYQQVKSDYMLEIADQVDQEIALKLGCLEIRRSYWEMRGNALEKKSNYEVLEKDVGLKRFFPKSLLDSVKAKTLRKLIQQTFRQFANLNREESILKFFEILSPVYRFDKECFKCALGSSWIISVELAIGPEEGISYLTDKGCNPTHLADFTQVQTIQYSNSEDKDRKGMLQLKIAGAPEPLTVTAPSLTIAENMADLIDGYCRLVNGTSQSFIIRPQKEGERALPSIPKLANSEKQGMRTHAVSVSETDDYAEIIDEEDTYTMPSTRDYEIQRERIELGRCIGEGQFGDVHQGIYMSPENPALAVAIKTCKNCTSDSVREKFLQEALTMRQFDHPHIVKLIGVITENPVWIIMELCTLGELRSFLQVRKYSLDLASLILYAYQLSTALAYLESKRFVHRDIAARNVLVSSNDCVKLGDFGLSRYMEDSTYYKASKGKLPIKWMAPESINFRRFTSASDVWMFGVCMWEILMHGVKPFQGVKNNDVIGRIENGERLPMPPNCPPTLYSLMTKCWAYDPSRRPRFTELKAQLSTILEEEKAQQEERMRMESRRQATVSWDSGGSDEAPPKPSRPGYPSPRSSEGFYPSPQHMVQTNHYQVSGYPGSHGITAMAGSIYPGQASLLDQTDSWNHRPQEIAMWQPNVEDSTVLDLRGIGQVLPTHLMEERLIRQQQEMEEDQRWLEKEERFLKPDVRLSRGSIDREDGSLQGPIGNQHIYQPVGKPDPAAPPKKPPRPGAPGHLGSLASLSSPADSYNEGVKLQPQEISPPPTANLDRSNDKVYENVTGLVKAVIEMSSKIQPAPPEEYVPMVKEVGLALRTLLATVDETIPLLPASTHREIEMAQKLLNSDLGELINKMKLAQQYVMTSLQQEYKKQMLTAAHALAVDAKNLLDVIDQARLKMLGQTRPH
CD11b adhes inh – inhibitors of CD11b/CD18 adhesion to fibrinogen, primary screen, K562 cells, luminescence | Integrin beta-2 (Homo sapiens) + Integrin alpha-M (Homo sapiens), P05107+P11215 | ATPlite luminescence; Mn2+ added to activate the integrin | inhibition, % at 10 µM | 0.54% of 93,000 active | AID 1497, 2009;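 active = primary inhibition of 50% or more at 10 µM, then 40% or more on retest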
Starred values were filed as active, the others as inactive; · = no result shown.

SMILES	Mac1 fbg enh	PTK2B oligo ant	FAK inh	CD11b adhes inh
CCOC(=O)c1ccccc1NC(=O)COc1cc(=O)n(CC)c2ccccc12	9	-4.2*	2	12
CCCn1nc(C(=O)NC2CCCc3ccccc32)c2ccccc2c1=O (stereo not drawn)	21	·	·	-10
Cc1ccccc1-n1c(SC/C(O)=C(\C#N)c2nc3ccccc3[nH]2)nnc1-c1ccncc1	3	-1.7	·	10
c1ccc(CNc2ncnc3c2oc2ccccc23)nc1	2	-0.29	15	-10
O=C(Nc1ccccc1O)c1ccccc1O	-4	-0.89	3	69*
Cn1c(CN2CCCCC2)nc2cc(NC(=O)c3cccc(Br)c3)ccc21	-4	-0.9	2	59*
Cc1cc(C)c[n+](C(C)C(=O)c2ccc(-c3ccccc3)cc2)c1 (stereo not drawn)	-1	·	·	-14
COc1cc(C)c(Cl)cc1S(=O)(=O)NCc1ccncc1	-9	·	-1	84*
COc1cccc(N=Nc2c(N)[nH]n3c(=O)cc(-c4ccccc4)nc23)c1	·	-3.6*	-2	·
CCc1nc(NCc2ccccn2)c2oc3ccccc3c2n1	·	-3*	·	·
COc1ccc(-c2coc3cc4oc(=O)cc(-c5ccccc5)c4cc23)cc1F	62	-0.72	·	19
C=CCSc1nc(NC)c2sccc2n1	·	-0.27	5	·
CCOC(=O)c1cnc2c(C)c(C)ccc2c1Nc1ccc(S(=O)(=O)Nc2ncccn2)cc1	3	·	·	0
c1ccc(-c2noc(CSc3nnc(Cc4cccs4)n3-c3ccccc3)n2)cc1	·	-0.22	-2	·
CN1C(=O)c2ccccc2Sc2ccc(NC(=O)NC3CC3)cc21	·	-1.1	5	·
Cc1ccc2nc(C)c(C(=O)N/N=C/c3ccccc3[N+](=O)[O-])cc2c1	·	0.45	·	·
Cc1ccc(C(=O)C2CCN(CC(=O)Nc3nc(C)cs3)CC2)cc1	1	0.76	-7	2
COC(=O)c1ccccc1NC(=O)c1cnn2c(C(F)F)cc(C3CC3)nc12	0	-3.6*	3	18
CCCCn1c(N)c(NCC(C)C)c(=O)[nH]c1=O	-1	·	·	9
CCCCn1nc(NC(=O)c2cccs2)c2cc3ccccc3nc21	-5	-3.1*	-2	7
COc1ccc(O)c(-c2[nH]ncc2C(=O)c2ccccc2)c1	-1	-3.5*	-1	0
CCn1c(COc2ccc3c(c2)OCO3)nnc1SCC(=O)c1ccc(Cl)cc1	-3	0.8	1	3
COc1ccc(NC(=S)NC(NC(=O)c2ccc(Cl)cc2Cl)C(Cl)(Cl)Cl)c([N+](=O)[O-])c1 (stereo not drawn)	-3	-0.36	8	83*
Cc1nnc2sc(-c3ccc(NC(=O)c4ccc(-c5ccc(Br)cc5)o4)cc3)nn12	·	·	21*	·
CCn1c(SCC(=O)Nc2oc(-c3ccccc3)c(-c3ccccc3)c2C#N)nnc1-c1ccco1	2	-1.9	-2	23
SMILES	Mac1 fbg enh	PTK2B oligo ant	FAK inh	CD11b adhes inh
CCOC(=O)C1CCCN(C(=O)c2cc(Nc3ccc(OC)cc3)nc3ccccc23)C1 (stereo not drawn)	1	-1.3	-1	16
O=C1CC(NCc2cccs2)C(=O)N1c1ccc(Cl)cc1 (stereo not drawn)	-2	1.1	-1	66*
CC1=CC(C)(C)N(S(=O)(=O)c2ccc(C)cc2)c2ccc(C)cc21	-5	-0.34	0	76*
CSc1ccccc1NC(=O)COc1ccc(Cl)cc1Cl	5	·	·	-10
O=C(CSc1nnnn1-c1cccc2ccccc12)Nc1ccc(N2CCOCC2)c(Cl)c1	-1	-3.3*	-1	-15
Nc1ncnc2nc(Sc3ccc(Cl)cc3)[nH]c12	6	0.76	2	4
CSC1=NCCN1C(=O)c1ccc(Br)o1	-6	·	-10	51*
N#C/C(=C/c1ccc(Sc2nc3ccccc3[nH]2)o1)c1ccccc1F	-8	-2.6	-2	98
N#C/C(=C/c1ccc(Sc2nc3ccccc3[nH]2)o1)c1cccc(Br)c1	1	-3.1*	2	3
CCN(CC)c1ccc(-c2nn3c(-c4ccccc4OC)nnc3s2)cc1	-11	-4*	4	84
O=C(CCC(=O)c1ccc(F)cc1)Nc1cc(Cl)cc(Cl)c1	·	-0.61	-2	·
O=C(O)c1ccc(N2Cc3ccccc3C2)cc1O	-1	0.33	-6	5
O=C(O)C(Cc1ccccc1)N1C(=O)/C(=C/c2cccc3ccccc23)SC1=S (stereo not drawn)	-5	·	15	91*
Cc1ccc(NC(=O)COC(=O)c2cc(C)nc3ccccc23)c([N+](=O)[O-])c1	19	·	·	-25
COc1ccc(C(=O)CC(Nc2ccc([N+](=O)[O-])cc2)c2ccc(Cl)cc2)cc1 (stereo not drawn)	1	-0.65	-2	-54
Cc1ccc(N(CC(=O)Nc2ccc3c(c2)OCCO3)S(=O)(=O)c2c(C)n[nH]c2C)cc1	0	-3.5*	2	1
CCC(CO)[n+]1c(C)cc(/C=C2\Sc3ccccc3N2Cc2ccccc2)cc1C (stereo not drawn)	-7	0.11	·	103*
Cc1ccc(-c2nc(N/N=C/c3ccncc3)c3ccccc3n2)cc1	-9	-2.4	7	103*
O=C(NCC(c1cccs1)N1CCOCC1)c1ccccc1NS(=O)(=O)c1ccc(Cl)c([N+](=O)[O-])c1 (stereo not drawn)	-10	·	·	101*
COc1cc([N+](=O)[O-])ccc1NC(=S)Nc1cc(C(=O)OC(C)C)cc(C(=O)OC(C)C)c1	-10	·	·	102
Cc1ccccc1-n1c(SCc2c(C)noc2C)nnc1-c1c[nH]c2ccccc12	-3	-3.5*	0	-6
O=C(COC(=O)c1cc(S(=O)(=O)N2CCOCC2)ccc1O)NCCc1ccccc1	-2	1.2	1	-4
CN1CC(c2ccc(Cl)c(Cl)c2)[C@@]2(COc3ccccc3C2=O)[C@@]12C(=O)Nc1ccccc12 (stereo partly drawn)	4	-3.4*	-3	-11
CCOC(=O)CSc1nnc(SCCN2C(=O)c3ccccc3C2=O)s1	1	1.1	1	-3
COc1cc(-c2nc(-c3ccccc3)c(-c3cccs3)[nH]2)cc(OC)c1O	0	-0.04	3	12
SMILES	Mac1 fbg enh	PTK2B oligo ant	FAK inh	CD11b adhes inh
CCCc1cc(C(=O)Cc2nc3ccccc3s2)c(O)cc1O	·	-0.32	7	·
Cc1ccc(S(=O)(=O)/N=C2/C=C(Sc3ncn[nH]3)C(=O)c3ccccc32)cc1	·	-3.2*	·	·
O=C(Nc1ccc2c(c1)OCCO2)c1cc2sccc2n1Cc1ccccc1	·	-3.8*	0	·
N#CC1=C(N)SC(N)=C(C#N)C1CCC1CCCCC1	-10	·	0	101*
CCCCCCc1cc2cc(-c3nnc(-c4cc(OC)c(OC)c(OC)c4)o3)c(=O)oc2cc1O	·	·	1	·
Fc1cccc(-c2cc3nc4c(c(N5CCOCC5)n3n2)CCCC4)c1	1	-3.2*	·	-13
COC(=O)c1sc(S(=O)(=O)Nc2ccc3cn[nH]c3c2)c(C(=O)OC)c1C	6	-0.44	1	-33
COc1cccc(NC2=Nc3cccc4cccc2c34)c1	0	·	·	8
CC1=NN(/C(=N\c2nnc(C)s2)Nc2ccccc2)[C@H](c2cccc3ccccc23)S1	·	-1.4	4	·
Cc1c(C(=O)Nc2ccc3c(c2)OCCO3)sc2nc(-c3ccccc3)cn12	·	-3.6*	-2	·
